Screens deposited in PubChem by National Center for Advancing Translational Sciences (NCATS).
Sm TGR block: inhibitors of Schistosoma mansoni thioredoxin glutathione reductase. Q962Y6. Potency, µM (highest dose often 114 µM), for the others: top-dose activity change, negative = inhibition, hits mostly inhibitors. purified TGR, DTNB reduction, TNB absorbance 405 nm. hit rate 3% among 360,000; note: % is set by controls: 0 for no effect and ±100 for the full control effect; nearly all actives have a fitted effect of over 60% in size
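Kinetic colorimetric format: TGR-catalysed, NADPH-driven DTNB reduction monitored via TNB absorbance. Enzyme dispensed at 20 nM; compound exposure 15 min at room temperature before reaction start.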
SARS PLpro yeast: blocks SARS-CoV papain-like protease in a yeast assay | Potency, µM (doses to about 32.9 µM), inactives show at the top dose activity, positive = growth rescue, actives largely listed as activators | AID 485353 | S. cerevisiae expressing SARS-CoV PLpro, growth rescue | hit rate 0.19% among 330,000; calls by dose curve; note: 0% is about no effect; nearly all actives have a fitted effect of over 55% in size
Pf growth 96h: P. falciparum growth inhibition at 96 hour, primary screen for plastid delayed-death inhibitors; P. falciparum luciferase reporter growth, 96 h; Potency, µM (titrated, usually from 28.7 µM), for the others: at the top dose activity change, negative = inhibition, actives largely listed as inhibitors; hit rate 6.9% among 320,000; AID 504834; note: % is set by controls: 0 for no effect and ±100 for the full control effect
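Erythrocytes infected with luciferase-expressing P. falciparum were dispensed at 2% hematocrit and 0.05% parasitemia (final), then incubated with compounds 96 hours at 37 C in 5% CO2. Luminescence after detection reagent addition reported growth.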
Pf growth 48h: inhibits P. falciparum growth in the first generation, 48 h; P. falciparum luciferase growth in erythrocytes, 48 h; Potency, µM (titrated, usually from 28.7 µM), for the others: at the highest dose activity change, negative = inhibition, most hits filed as inhibitors; hit rate 5.9% among 310,000; note: % is set by controls: 0 for no effect and ±100 for the full control effect
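Compounds are pin-transferred into medium, infected erythrocytes (2% hematocrit, 0.1% parasitemia final) are added, and plates sit one parasite generation at 37 C in 5% CO2. Detection reagent is then added and luminescence measured.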
AmpC inh no detg: AmpC beta-lactamase inhibition without detergent; P00811; AmpC nitrocefin hydrolysis, absorbance 480 nm, 0.0001% Triton; Potency, µM (titrated, usually from 57.1 µM), for the others: top-dose activity change, negative = inhibition, hits mostly inhibitors; hit rate 0.52% among 330,000; AID 485341;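 note: plate controls were no compound for no effect and no enzyme for full effect; nearly all actives have a fitted effect of over 20% in size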
Target sequence (P00811 whole entry, looked up): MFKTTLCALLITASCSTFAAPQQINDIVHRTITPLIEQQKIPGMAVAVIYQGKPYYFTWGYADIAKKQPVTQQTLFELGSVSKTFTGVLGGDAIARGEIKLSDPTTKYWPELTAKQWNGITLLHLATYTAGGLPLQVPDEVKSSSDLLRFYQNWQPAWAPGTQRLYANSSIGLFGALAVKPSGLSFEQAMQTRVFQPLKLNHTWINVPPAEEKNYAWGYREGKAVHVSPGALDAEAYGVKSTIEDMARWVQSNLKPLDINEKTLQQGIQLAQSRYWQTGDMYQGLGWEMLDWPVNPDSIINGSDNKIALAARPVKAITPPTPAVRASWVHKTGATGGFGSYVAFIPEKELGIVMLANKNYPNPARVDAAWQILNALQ
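20 mM phosphate pH 7.0 + 0.01% (detergent screen) or 0.0001% Triton X-100; 5.3 nM AmpC reagent; cpd preinc 15 min RT; nitrocefin (800 uM stock) to start; A480 q20 s × 4 min; Activity was normalised to no-enzyme and no-compound control wells.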
AmpC detergent: AmpC beta-lactamase inhibition with detergent present | P00811 | hit rate 0.041% among 370,000 | AmpC hydrolysis of nitrocefin, absorbance 480 nm, 0.01% Triton | Potency, µM (top dose mostly 114 µM), for the others: top-dose activity change, negative = inhibition, most hits filed as inhibitors | AID 485294;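 note: 0% = no-compound wells and -100% = no-enzyme wells; nearly all actives have a fitted effect of over 25% in size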
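AmpC (5.3 nM in the dispensed reagent) in 20 mM phosphate pH 7.0 with 0.01% (detergent screen) or 0.0001% Triton X-100 was preincubated with compounds for 15 min at room temperature. Nitrocefin was then added from an 800 uM solution, and hydrolysis was followed at 480 nm.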
* = called active by the depositor; ? = inconclusive; . = no result shown; [ ] = remark or other dose. An excerpt weighted towards active compounds, which were near 12% of everything screened. Unless noted, calls come from the whole dose curve; as a rule, active = well fitted curve in the direction sought with a large enough effect; inconclusive = small, poorly fitted or top-dose-only effect, or another doubt; inactive = no such curve, though single readings can be large; an effect the other way counts as inactive or inconclusive. Potency is the fitted concentration of half-maximal effect.

SMILES | Sm TGR block | SARS PLpro yeast | Pf growth 96h | Pf growth 48h | AmpC inh no detg | AmpC detergent
COC(=O)CC1Oc2ccc(C)cc2-n2cc(-c3ccc(C)cc3)nc21 (centres undefined) | 9% | . | . | . | . | 0%
O=C(NC(C(=O)N/N=C/c1c2ccccc2cc2ccccc12)c1n[nH]c(=O)c2ccccc12)c1ccccc1 (centres undefined) | -6% | ? | 13µM* | 12µM* | -16% | -3%
CCOC(=O)c1sc2nc3n(c(=O)c2c1C)CCC(C)CC3 (centres undefined) | -2% | 14% | -3% | . | -23% | ?
Cc1nn(Cc2c(Cl)cccc2Cl)c(C)c1NC(=O)c1cnn2c(C(F)F)cc(-c3ccccc3)nc12 | 9% | -3% | 2.6µM* | ? | 17% | -14%
O=C1COc2cc(S(=O)(=O)CCC(=O)N3CCN(c4cccc(Cl)c4)CC3)c(Cl)cc2N1 | -2% | . | . | . | . | 22%
Cc1cc(C)cc(C(=O)N2CCC(C(N)=O)CC2)c1 | -2% | 3% | ? | -24% | -8% | 11%
COc1ccc2cc1Oc1ccc(cc1)CC1c3c(cc4c(c3Oc3cc5c(cc3OC)CCN(C)C5C2)OCO4)CCN1C (centres undefined) | . | . | 5.4µM* | 5.4µM* | . | .
CC1=C(C(=O)Nc2ccccc2)C(c2ccc(C(=O)O)cc2)n2nc(SCC(=O)c3ccc(C)cc3)nc2N1 (centres undefined) | 1% | . | . | . | . | 9%
Cc1ccc(C(=O)N2CC=C(c3ccccc3)CC2)o1 | 28µM* | -10% | -5% | 13µM* | -2% | -9%
COc1cccc(NC(=O)COc2ccc3c(c2)CCC3)c1 | 3% | -1% | 0% | 28% | -49%[11.4 µM] | ?
Fc1ccc(-c2cc(C(F)(F)F)nc(NCc3ccccc3)n2)cc1 | 8% | . | . | . | . | 19%
CCCNC(=O)CSc1nc2nc(C)c(Cc3ccccc3Cl)c(C)n2n1 | 6% | . | . | . | . | 13%
CN1CCN(C(=O)CN2C(=O)CC(C)(C)S(=O)(=O)c3ccccc32)CC1 | ? | 3% | . | . | -12% | ?
O=C(CSc1ncnc2c1oc1ccccc12)NCc1ccco1 | 28µM* | -6% | -24%[5.75 µM] | 0% | 11% | -2%
Cc1ccc(NC(=O)c2c(C)oc3c2C2=NCCN2C=N3)cc1F | -8% | . | . | . | . | -2%
C=CC[N+]1(CC(=O)NCc2ccc(NC(C)=O)cc2)CCOCC1 | 0% | -3% | 75% | 84% | -13% | -3%
Cc1ccc(-c2nnn(CC(=O)N(Cc3ccco3)C(C(=O)NC(C)(C)C)c3cccs3)n2)o1 (centres undefined) | 18µM* | -2% | -9% | 15µM* | -12% | -11%
CCOC(=O)c1[nH]c2cc3c(cc2c1NC(=O)CN1CC(C)CC(C)C1)OCO3 (centres undefined) | -12% | -2% | 5.9µM* | -2% | -31% | -9%
COCCNc1nc2nonc2nc1N1C[C@H]2CC[C@H]1C2 | -2% | 0% | 10µM* | 12% | 1% | 3%
CC1(C)CC2CC(C)(CN2S(=O)(=O)c2ccc(C(=O)Nc3cc(S(=O)(=O)N4CCOCC4)ccc3Cl)cc2)C1 (centres undefined) | -6% | 0% | 2.6µM* | 3.7µM* | ? | -2%
CCn1c(=O)c(=O)n(CC)c2cc(S(=O)(=O)Nc3cc(C)ccc3C)ccc21 | -8% | ? | ? | -6% | -7% | -4%
Cc1ccc2c(c1)c1c3n2CCN(C(=O)C2CC2)C3CCC1 (centres undefined) | 0% | -1% | ? | . | -3% | -4%
COCCN1Cc2cccc(C(=O)Nc3cccc(-c4nc5ccccc5[nH]4)c3)c2C1=O | 9% | -8% | ? | 1.9µM* | 103% | -6%
CCC(C)NC(=O)CSc1nc2ccccc2c(=O)n1CCCC(=O)NCC1CCCO1 (centres undefined) | -27% | -4% | 54% | -15% | -12% | ?
Cc1ccc(-c2cc(NC(=O)COc3ccc(Cl)cc3C)on2)cc1 | 3% | . | . | . | . | 21%
SMILES | Sm TGR block | SARS PLpro yeast | Pf growth 96h | Pf growth 48h | AmpC inh no detg | AmpC detergent
O=C1C2C3C=CC(CO)(O3)C2C(=O)N1c1ccc(-c2ccccc2)cc1 (centres undefined) | 0.5µM* | -31% | 14% | 46% | -4% | -17%
CCOc1ccc(OCC)c(NC(=O)c2cnn(-c3ccc(F)cc3)c2-n2cccc2)c1 | -4% | . | . | . | . | -4%
O=C1C2CC=C(Cl)CC2C(=O)N1CN(Cc1ccco1)CN1C(=O)C2CC=C(Cl)CC2C1=O (centres undefined) | 50µM* | -1% | 38% | 3% | -5% | -10%
c1ccc(CCn2nnnc2CN2CCc3ccccc32)cc1 | 13µM* | -4% | 8% | ? | -6% | 5%
CCN(CC)S(=O)(=O)c1ccc(F)c(C(=O)NCCC(C)C)c1 | -1% | 5% | 4.1µM* | -21% | -2% | -7%
CCOC(=O)CNC=C(C(=O)OCC)C(=O)OCC | -8% | -1% | 34% | -19% | ? | 1%
O=C(Cc1ccccc1)NNc1c2ccccc2nc2ccccc12 | -3% | 0% | 81% | -12% | -33% | 6%
CCC1C(=O)CC(c2ccc([N+](=O)[O-])cc2)NC1c1ccc([N+](=O)[O-])cc1 (centres undefined) | 2% | 1% | 26% | 13µM* | -9% | -7%
CC(C)(C)NC(=O)C(c1ccco1)N(Cc1ccc(F)cc1)C(=O)c1snc(C(N)=O)c1N (centres undefined) | -3% | ? | . | ? | 21% | ?
C=C(C)Cn1c(CCn2c3ccccc3c3ccccc32)n[nH]c1=S | 1% | 3% | 7.4µM* | 11% | -10% | -11%
O=C(NCc1ccc2c(c1)OCO2)c1nn(-c2ccccc2)c(=O)c2ccccc12 | 16% | -3% | 0.74µM* | -25% | -33% | -2%
COCCn1c(C)cc(O)c(C(c2ccc(OC)cc2)N2CCN(c3ccccc3)CC2)c1=O (centres undefined) | 8.9µM* | . | . | . | . | -3%
O=C(NC1CCCCC1)C(c1ccc2ncccc2c1)N(Cc1cccs1)C(=O)c1cccs1 (centres undefined) | -6% | -20% | ? | 12µM* | 28% | ?
O=C1c2ccccc2C(=O)N1CN(C(=O)c1ccccc1[N+](=O)[O-])c1ccc(F)cc1 | 5% | 0% | ? | 12% | -14% | 0%
Cc1ccc(NC(=S)NCCSc2ccc(Cl)cc2)cc1 | -16% | 11% | ? | 12µM* | -36% | -4%
CC(=O)Oc1ccc2oc(-c3ccccc3)c(C(N)=O)c2c1 | 0% | 0% | 20% | 16% | -19% | ?
COc1ccc(Cl)cc1NC(=O)CCCn1c(=O)c2cccn2c2cccnc21 | 1% | . | . | . | . | -1%
CCOC(=O)N1CCC(N2Cc3cccc(C(=O)NC(C)c4ccc5c(c4)OCCO5)c3C2=O)CC1 (centres undefined) | 0% | 3% | -14% | . | 102% | -11%
O=C(CN1C(=O)CCc2cc(S(=O)(=O)N3CCOCC3)ccc21)NCc1ccccc1Cl | -18% | . | . | . | . | -6%
